Among the test systems are NCI-H23 lung; NCI-H226 lung; NCI-H322M lung; HOP-62 NSCLC; NCI-H460 lung; HOP-92 NSCLC; NCI-H522 lung; A549/ATCC NSCLC; 786-0 renal; COLO 205 colon; DU-145 prostate; K-562 leukemia; MALME-3M melanoma; MDA-MB-231 breast; RXF 393 renal; SF-268 CNS; SF-295 CNS; SF-539 CNS; UACC-257 melanoma; M14 melanoma.
Assay in all cases: NCI-60 one-dose screen, 48 h (100 = growth as untreated, 0 = no growth, -100 = all killed)
Common to all, as to details: 10 µM unless noted

Structures are written as SMILES. The panel holds about 83,000 compounds, 20% with a hit somewhere; the sample as a whole holds those more often.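 Cells were grown in 96-well plates and exposed to the test compound at a single concentration for 48 hours; results are reported as percent growth, with values below 10 considered active.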 Unmarked numbers belong to inactive results. Active and inactive are the calls of the source.

`COc1ccc(-c2oc(=O)ccc2-c2cc(OC)c(OC)c(OC)c2)cc1O`: the growth in the assay on NCI-H23 lung is 49%; in the assay on NCI-H226 lung, 64.1%; with NCI-H322M lung, 41.6%; in the assay with HOP-62 NSCLC, -15.8% (active); in the assay with NCI-H460 lung it was 4.04% (active); in the assay with HOP-92 NSCLC, 103%. The growth with NCI-H522 lung was -0.118% (active); with A549/ATCC NSCLC, 26%; in the assay with 786-0 renal, 20.5%; in the assay with COLO 205 colon it was 45.2%; in the assay on DU-145 prostate, 6.81% (active); in the assay with K-562 leukemia, -9.26% (active). Further, the growth is 37.8% with MALME-3M melanoma; 38.6% in the assay with MDA-MB-231 breast; -38.7% (active) in the assay on RXF 393 renal; 24.9% with SF-268 CNS; -17.8% (active) in the assay on SF-295 CNS; -13.7% (active) with SF-539 CNS. Further, the growth was 47.3% in the assay on UACC-257 melanoma and -62.5% (active) in the assay on M14 melanoma.

For `O=C(Cn1nnc2ccccc21)N/N=C/c1ccccc1F`, the growth in the assay with NCI-H23 lung is 105%; in the assay on NCI-H226 lung it was 85.8%; in the assay on NCI-H322M lung, 93.6%; in the assay on HOP-62 NSCLC, 102%; in the assay with NCI-H460 lung, 104%; in the assay on HOP-92 NSCLC it was 103%. Also, the growth was 84.9% with NCI-H522 lung; 89.2% with A549/ATCC NSCLC; 97.5% with 786-0 renal; 113% with COLO 205 colon; 107% with DU-145 prostate; 94.3% in the assay on K-562 leukemia. For the same molecule, the growth in the assay on MALME-3M melanoma was 102%; with MDA-MB-231 breast, 91.1%; in the assay with RXF 393 renal, 101%; with SF-268 CNS, 93.9%; in the assay on SF-295 CNS it was 111%; in the assay with SF-539 CNS it was 102%. In addition, the growth with UACC-257 melanoma was 93%; in the assay on M14 melanoma it was 108%.

As to `c1ccc2cc(Cn3c[n+](Cc4ccc5ccccc5c4)c4ccccc43)ccc2c1`, the growth in the assay with NCI-H23 lung was -0.737% (active); with NCI-H226 lung, 19.6%; in the assay on NCI-H322M lung, 34.6%; in the assay on HOP-62 NSCLC, 3.98% (active); with NCI-H460 lung it was -34.2% (active); with HOP-92 NSCLC it was -27.7% (active). The growth is -28.8% (active) with NCI-H522 lung; 30.9% in the assay with A549/ATCC NSCLC; -68.2% (active) with 786-0 renal; -80.7% (active) with COLO 205 colon; 15% in the assay with DU-145 prostate; -49.7% (active) in the assay with K-562 leukemia. The growth was -17.8% (active) in the assay on MALME-3M melanoma; -54.1% (active) in the assay with MDA-MB-231 breast; -56.5% (active) with RXF 393 renal; -30.5% (active) in the assay on SF-268 CNS; 6.18% (active) in the assay on SF-295 CNS; 17.7% in the assay on SF-539 CNS. Further, the growth in the assay on UACC-257 melanoma is -38.6% (active); in the assay with M14 melanoma, -80.6% (active).

As for `OC(c1ccccc1)(c1ccccc1)c1ccccc1-c1ccccc1`, the growth in the assay with NCI-H23 lung is 83.9%; with NCI-H226 lung, 91.9%; in the assay on NCI-H322M lung, 101%; with HOP-62 NSCLC it was 90.4%; in the assay with NCI-H460 lung, 93.1%; in the assay on HOP-92 NSCLC, 67.1%. Moreover, the growth with NCI-H522 lung is 75.9%; in the assay with A549/ATCC NSCLC, 81.8%; with 786-0 renal, 95.9%; in the assay on COLO 205 colon, 81%; with DU-145 prostate, 96.2%; in the assay with K-562 leukemia, 96.5%. The growth in the assay with MALME-3M melanoma was 120%; with MDA-MB-231 breast, 84.4%; in the assay with RXF 393 renal, 103%; in the assay with SF-268 CNS it was 90.6%; with SF-295 CNS, 109%; with SF-539 CNS it was 112%. The growth in the assay with UACC-257 melanoma is 101%; with M14 melanoma, 99.4%.

For `N=c1sc(Cc2cc(Cl)ccc2Cl)cn1CC(=O)c1ccccc1`, the growth is 68.4% with NCI-H23 lung; 66.3% in the assay on NCI-H226 lung; 56.4% with NCI-H322M lung; 74.6% in the assay with HOP-62 NSCLC; 20.3% with NCI-H460 lung; 51.2% with HOP-92 NSCLC. For the same molecule, the growth with NCI-H522 lung is 39.8%; in the assay on A549/ATCC NSCLC it was 30%; in the assay on 786-0 renal, 78.4%; in the assay on COLO 205 colon, 72.1%; in the assay with DU-145 prostate it was 68.7%; in the assay with K-562 leukemia it was 17%. Besides, the growth is 44.6% in the assay on MALME-3M melanoma; 54.9% with MDA-MB-231 breast; 77.1% in the assay with RXF 393 renal; 58.9% in the assay with SF-268 CNS; 57.3% with SF-295 CNS; 64.1% in the assay on SF-539 CNS. In addition, the growth was 60.3% with UACC-257 melanoma and 21.1% in the assay with M14 melanoma.

With `NC(CSC(c1ccccc1)(c1ccccc1)c1ccc2c(c1)OCO2)C(=O)O` (stereo not given), the growth with NCI-H23 lung was 14.6%; with NCI-H226 lung, 75%; in the assay with NCI-H322M lung, 26.6%; with HOP-62 NSCLC, 55.3%; with NCI-H460 lung it was 7.27% (active); with HOP-92 NSCLC, 10.9%. Besides, the growth in the assay with NCI-H522 lung is -20.9% (active); with A549/ATCC NSCLC it was 18.5%; in the assay on 786-0 renal, 51.1%; in the assay with COLO 205 colon, -32% (active); in the assay with DU-145 prostate, -26.3% (active); with K-562 leukemia, 8.25% (active). The growth was 47.6% in the assay with MALME-3M melanoma; 19.8% in the assay on MDA-MB-231 breast; -5.81% (active) in the assay on RXF 393 renal; 38.8% in the assay with SF-268 CNS; -27.6% (active) with SF-295 CNS; 13.4% in the assay with SF-539 CNS. In addition, the growth was 32.6% in the assay on UACC-257 melanoma and -19.4% (active) with M14 melanoma.

Regarding `CCN(CC)CCCNCc1cc(-c2ccccc2)nc2cc(Cl)ccc12`, the growth with NCI-H23 lung is 68.6%; in the assay with NCI-H226 lung, 140%; in the assay with NCI-H322M lung it was 75.5%; in the assay with HOP-62 NSCLC, 78.1%; with NCI-H460 lung, 43.3%; with HOP-92 NSCLC it was -20.9% (active). The growth is 44.2% with NCI-H522 lung; 57.4% in the assay with A549/ATCC NSCLC; -27.6% (active) with 786-0 renal; 51.2% with COLO 205 colon; 78.3% in the assay with DU-145 prostate; -17.3% (active) in the assay with K-562 leukemia. Also, the growth in the assay with MALME-3M melanoma was -66.4% (active); in the assay on MDA-MB-231 breast, 22.1%; with RXF 393 renal, 77.2%; with SF-268 CNS, 38.2%; in the assay with SF-295 CNS, 79.9%; with SF-539 CNS, 40.4%. In addition, the figures for the growth with UACC-257 melanoma and in the assay on M14 melanoma were -76.8% (active) and -95.3% (active), respectively.

Regarding `CCOC(=O)/C=C/c1c(C)[nH]c(=O)[nH]c1=O`, the growth in the assay on NCI-H23 lung is 81.2%; in the assay on NCI-H226 lung, 98.6%; in the assay with NCI-H322M lung, 136%; in the assay on HOP-62 NSCLC, 93.7%; with NCI-H460 lung, 51.7%; in the assay with HOP-92 NSCLC it was 114%. The growth with NCI-H522 lung is 59.6%; in the assay with A549/ATCC NSCLC it was 97.2%; with 786-0 renal, 114%; in the assay with COLO 205 colon, 92.6%; with DU-145 prostate, 21%; in the assay with K-562 leukemia it was 101%. For the same molecule, the growth with MALME-3M melanoma is 172%; in the assay on MDA-MB-231 breast, 93.1%; in the assay on RXF 393 renal, 89.3%; with SF-268 CNS it was 96%; with SF-295 CNS, 76.5%; in the assay with SF-539 CNS, 98.9%. The values for the growth with UACC-257 melanoma and with M14 melanoma were 109% and 97.5%, respectively.
